CYP2C9 activ – human CYP2C9 activators, primary screen, biochemical, luminescence | Cytochrome P450 2C9 (Homo sapiens), P11712 | recombinant CYP2C9, luciferin-H conversion; hits give high values; factor 1 = untreated enzyme, 0 = blocked | activation factor at 5 µM | 96,000 compounds, 1.4% hits | AID 1024, 2008;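 active means activation factor of 2 or more for CYP2C9 at a 5 µM dose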
PLAP act – PLAP enzyme activators, biochemical, luminescence, HTS; Alkaline phosphatase, placental type (Homo sapiens), P05187; purified PLAP enzyme, luminescent substrate read-out; hits give high values; activation fold at 20 µM; 96,000 compounds, 1.2% hits; AID 696, 2007; in the data active means activation fold above about 2
Target sequence (P05187 whole entry, looked up): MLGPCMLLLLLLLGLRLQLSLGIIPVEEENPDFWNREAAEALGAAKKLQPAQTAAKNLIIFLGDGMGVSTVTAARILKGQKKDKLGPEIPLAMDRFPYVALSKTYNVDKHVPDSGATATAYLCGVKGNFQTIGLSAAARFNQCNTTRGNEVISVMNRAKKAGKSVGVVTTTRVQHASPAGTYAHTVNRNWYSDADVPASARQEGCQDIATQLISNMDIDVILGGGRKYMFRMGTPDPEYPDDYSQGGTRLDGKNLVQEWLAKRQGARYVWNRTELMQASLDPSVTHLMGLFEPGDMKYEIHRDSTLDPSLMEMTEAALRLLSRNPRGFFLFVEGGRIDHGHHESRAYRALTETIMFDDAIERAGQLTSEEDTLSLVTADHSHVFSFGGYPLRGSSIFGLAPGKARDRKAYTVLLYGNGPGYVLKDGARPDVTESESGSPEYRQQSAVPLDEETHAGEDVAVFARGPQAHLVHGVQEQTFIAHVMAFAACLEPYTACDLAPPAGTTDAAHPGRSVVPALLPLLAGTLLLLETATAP
CYP2C9 inh – blockers of cytochrome P450 2C9 activity – biochemical, luminescence, ADME assay, primary screen; inhibition, % at 5 µM; 96,000 compounds, 20% hits; AID 777, 2007; CYP2C9 Supersomes, luciferin-H conversion;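 active means blocking of liver enzyme CYP2C9 beyond about 50% at 5 µM, limit read from the data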
CYP2C19 activ – human CYP2C19 activators, primary screen, biochemical, luminescence. Cytochrome P450 2C19 (Homo sapiens), P33261. recombinant CYP2C19, luciferin-H EGE luminescence; hits give high values; 0 = fully inhibited enzyme, 1 = untreated enzyme. activation factor at 5 µM. 96,000 tested, under 10 active. AID 1025, 2008;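 active means activation factor of at least 2 at 5 µM in the primary screen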
CYP2C19 inh – blockers of cytochrome P450 2C19 activity – biochemical, luminescence, ADME assay, primary screen; 96,000 compounds, 21% hits; inhibition, % at 5 µM; CYP2C19 Supersomes, luciferin-H EGE luminescence, 30 min;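 active means CYP2C19 inhibition above a set limit at 5 µM in the primary screen, cut at about 50% in these data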
Numbers stand for hits; . = inactive; ! = not confirmed by another sample. An excerpt weighted towards active compounds, which were near 31% of everything screened.

SMILES	CYP2C9 activ	PLAP act	CYP2C9 inh	CYP2C19 activ	CYP2C19 inh
COc1ccc(NCc2nnc(SCC#N)n2-c2ccccc2OC)cc1	.	.	.	.	.
CC(C)NCCOCCSc1ccc(Cl)cc1	.	.	.	.	.
O=c1nc(-c2ccccc2)c2cc(Cl)ccc2[nH]1	.	.	.	.	.
Cc1cccc(-n2ccnc2SCC(=O)Nc2cc(C)on2)c1	.	.	.	.	.
O=C(CSc1nnc(Cn2nnc3ccccc32)o1)N(Cc1ccc(F)cc1)c1ccccc1	.	.	59.0	.	.
Cn1c(NC(=O)CCC2CCCCC2)cc(=O)n(C)c1=O	.	.	66.6	.	74.2
Cc1nn(C(C)(C)C)c(OC(=O)c2ccc3c(c2)OCO3)c1Sc1ccccc1	.	.	.	.	.
Cc1sc2c(=O)n3c(nc2c1C(=O)NC1CCCCC1)CCCCC3	.	.	96	.	84
CCOc1c(C)cc(-c2ncccc2O)cc1C	.	.	.	.	69!
COc1ccc(C(=O)c2ccc(OC)c3cccc(O)c23)cc1OC	.	.	83.7	.	.
Cc1cc(Cl)ccc1N=c1ssnc1Cl	.	.	.	.	.
CN(CC(=O)N1CCN(c2ccccn2)CC1)S(=O)(=O)c1ccc2ccccc2c1	2.7	.	.	.	.
CC(C)(C)n1nc2c(c1NC(=O)c1ccc(S(=O)(=O)N3CCCCC3)cc1)CS(=O)C2 (stereo not drawn)	.	.	.	.	.
CC1=C(C(=O)Nc2ccccc2)C(c2ccco2)C(C#N)=C(SCC(=O)OC(C)C)N1 (stereo not drawn)	.	.	.	.	.
Cc1nc(N)c(C#N)c(-c2ccccc2Cl)c1C	.	.	.	.	.
CCCn1cc(SCC(=O)Nc2nnc(C)s2)c2ccccc21	.	.	63.0	.	.
Cn1ncc([N+](=O)[O-])c1C(=O)Nc1ccc(-c2nc3ccccc3[nH]2)cc1	.	.	.	.	62.3
CCCCc1c(C)c2ccc(OCC(C)=O)cc2oc1=O	.	.	.	.	.
O=C(COC(=O)c1ccccn1)NCc1ccccc1	.	.	.	.	69
COc1ccc(N2CCN(S(=O)(=O)/C=C/c3ccccc3)CC2)cc1	.	.	.	.	.
COc1cccc2sc(N(C)c3ccccc3)nc12	.	.	.	.	78.1
O=C(NC(C(=O)N/N=C/c1c2ccccc2cc2ccccc12)c1n[nH]c(=O)c2ccccc12)c1ccccc1 (stereo not drawn)	.	.	.	.	.
COc1cccc(C(=O)c2c[nH]c(C(=O)NCc3ccco3)c2)c1	.	.	.	.	.
CC1(C(=O)O)CCC(C(=O)NCCc2ccccc2)C1(C)C (stereo not drawn)	.	.	.	.	.
Cc1ccc2cc(C(c3nnnn3Cc3ccccc3)N3CCN(c4ccccc4)CC3)c(=O)[nH]c2c1 (stereo not drawn)	.	.	.	.	.
SMILES	CYP2C9 activ	PLAP act	CYP2C9 inh	CYP2C19 activ	CYP2C19 inh
Cn1nnc2cc(NC(=O)N3CC4(C)CC3CC(C)(C)C4)ccc21 (stereo not drawn)	.	.	.	.	.
O=C(CN1CCN(c2ncccn2)CC1)Nc1ccccc1-n1cccc1	.	.	79	.	95
c1ccc2c(Oc3ccc4c(c3)OCO4)nncc2c1	.	.	.	.	62.2
Cc1ccc(C(N)=O)cc1S(=O)(=O)Nc1cccc(C)c1C	.	.	.	.	99
COc1ccc(CCNC(=O)C(C)Sc2ccccc2)cc1OC (stereo not drawn)	.	.	63.8	.	56.0
COC(=O)Nc1ncc(CN2CCc3ccccc3C2)s1	.	.	.	.	76
CC(C)NC(=S)N/N=C1\CCCCC1C1CCCCC1 (stereo not drawn)	.	.	80	.	63
COCC(C)NS(=O)(=O)c1ccc(OC)cc1 (stereo not drawn)	.	.	.	.	61.4
Cc1ccc(-n2nc(C)cc2NC(=O)c2ccc(C)s2)cc1	.	.	.	.	76
COc1ccc(C(=O)NC(C)(C)C)cc1S(=O)(=O)N1CCCC1	.	.	53.4	.	.
Nc1ncn(C(=O)c2ccco2)n1	.	.	.	.	.
O=C(Nc1ccc(Nc2ccccc2)cc1)c1ccc(Br)o1	.	.	51.4	.	.
Cc1sc2nc(C3CCCCC3)nc(SCC(=O)N3CC(=O)Nc4ccccc43)c2c1C	.	.	86	.	.
C(=C\c1ccccc1)/CSc1nnc(-c2ccncc2)n1Cc1ccco1	.	.	.	.	89
COC(=O)c1ccc(COc2ccc(-c3nn[nH]n3)cc2)cc1	.	.	.	.	.
Cc1nn(-c2ccccc2)c(C)c1/C=N\N1CCN(c2ccc(Cl)cc2)CC1	.	.	.	.	.
Cc1cccc(C(=O)NC(=S)Nc2ccc(S(=O)(=O)N3CCCCC3)cc2)c1	.	.	.	.	.
CCSC1=C(C#N)C2(CCCCC2)C(C#N)=C(N)N1	.	.	84.2	.	58.9
C=CCn1c(SCC(N)=O)nnc1-c1cc(Br)ccc1O	.	.	.	.	87
O=C(CSc1ccc(-c2ccccc2)nn1)N1CCOCC1	.	.	.	.	.
CCOc1ccccc1N1CCN(C/C=C/c2ccc(N(C)C)cc2)CC1	.	.	.	.	.
CC1=C(C(=O)OC(C)C)C(C)NC(=O)N1 (stereo not drawn)	.	.	.	.	.
CNC(=O)CCn1nc(-c2ccc(Cl)cc2)c2ccccc2c1=O	.	.	.	.	.
CC(=NCCCn1ccnc1)c1c(-c2ccccc2)[nH]n(-c2nc3ccccc3s2)c1=O	.	2	98.0	.	99.1
CC(/C=N/NC(=O)c1ccncc1)=C\c1ccccc1	.	.	78.9	.	81.2
SMILES	CYP2C9 activ	PLAP act	CYP2C9 inh	CYP2C19 activ	CYP2C19 inh
COC(=O)c1ccc(-n2nnnc2SCC(=O)Nc2ccccc2C(=O)OC)cc1	.	.	.	.	.
COc1ccc(CCNC(=O)c2cc3c(=O)n4cccc(C)c4nc3n(Cc3ccncc3)c2=N)cc1	.	.	87	.	90
COc1ccc(CN(C(=O)CSc2nnc(-c3ccc(F)cc3)o2)c2ccc(F)cc2)cc1	.	.	67.9	.	54.2
O=[N+]([O-])c1ccc(N2CCC(=NOCc3ccc(Cl)cc3)CC2)cc1	.	.	.	.	.
Cc1cc(C)cc(-c2nc(-c3ccncc3)no2)c1	.	.	.	.	83.2
COC(=O)Nc1ccc(S(=O)(=O)N2CCCCC2)cc1	.	.	.	.	.
CCN(CC)C(=O)CC(c1ccc(F)cc1)c1ccco1 (stereo not drawn)	.	.	.	.	62
